# Assay results reported in publication PMC7862700, “An all-to-all approach to the identification of sequence-specific readers for epigenetic DNA modifications on cytosine”.
# Experiments:
# Assay in all cases: DAPPL (digital affinity profiling via proximity ligation, sequencing); 10 mM Tris-HCl pH 7.5, 50 mM NaCl, 1 mM DTT, 4% glycerol, room temperature, 30 min; GST-TFs on glutathione beads, 16-mer random dsDNA library, 0.1% formaldehyde crosslink after washing; high values mean tight binding
# FEV = target: T1, FEV (Homo sapiens, UniProt Q99581 1-238); details: protein: recombinant; tags: N-terminal GST; dsDNA, one strand shown
# T1 sequence: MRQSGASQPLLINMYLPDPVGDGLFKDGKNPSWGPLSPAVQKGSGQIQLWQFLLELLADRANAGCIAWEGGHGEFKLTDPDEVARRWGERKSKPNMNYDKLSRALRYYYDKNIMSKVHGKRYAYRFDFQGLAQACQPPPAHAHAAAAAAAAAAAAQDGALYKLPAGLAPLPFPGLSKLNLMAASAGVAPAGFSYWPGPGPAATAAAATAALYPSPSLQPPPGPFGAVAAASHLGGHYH
# Method in brief: (§1)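 The binding signal reported is, for every hexamer, its read frequency for a factor over its read frequency for the tag-only sample. Reads came from pools of yeast-expressed, GST-fused human transcription factors on glutathione beads, barcoded with DNA and mixed with that sample, which were incubated with 200 nmole of a random double-stranded 16-mer DNA library in Tris/NaCl/DTT/glycerol buffer at room temperature for 30 min. After washing, the pools were crosslinked with 0.1% formaldehyde, proximity-ligated with BsaI/T4 ligase for 1 h at 37 °C, PCR-amplified and sequenced on an Illumina NextSeq500.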
# ETV5 = ETV5 (Homo sapiens, UniProt P41161 1-510); details: protein: recombinant; tags: N-terminal GST; dsDNA, one strand shown
# Chain of ETV5 (P41161 whole entry): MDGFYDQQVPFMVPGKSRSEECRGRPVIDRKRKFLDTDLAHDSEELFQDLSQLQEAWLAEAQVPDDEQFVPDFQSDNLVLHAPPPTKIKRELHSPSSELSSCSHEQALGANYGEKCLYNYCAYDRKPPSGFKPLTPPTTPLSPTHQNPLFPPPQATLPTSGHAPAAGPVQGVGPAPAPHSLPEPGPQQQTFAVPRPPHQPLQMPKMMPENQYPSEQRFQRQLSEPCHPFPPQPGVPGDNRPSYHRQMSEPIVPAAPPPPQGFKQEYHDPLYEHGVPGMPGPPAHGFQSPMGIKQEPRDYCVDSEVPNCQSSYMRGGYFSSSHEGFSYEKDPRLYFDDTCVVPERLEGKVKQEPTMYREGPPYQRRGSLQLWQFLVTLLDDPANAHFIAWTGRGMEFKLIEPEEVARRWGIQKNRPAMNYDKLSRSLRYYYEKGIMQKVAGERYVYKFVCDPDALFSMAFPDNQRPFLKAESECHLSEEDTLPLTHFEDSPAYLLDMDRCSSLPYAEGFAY
# Method in brief: as §1
# HSF1 = HSF1 (Homo sapiens, UniProt Q00613 1-529); details: protein: recombinant; tags: N-terminal GST; chain copies: 3; dsDNA, one strand shown
# Chain of HSF1 (Q00613 whole entry): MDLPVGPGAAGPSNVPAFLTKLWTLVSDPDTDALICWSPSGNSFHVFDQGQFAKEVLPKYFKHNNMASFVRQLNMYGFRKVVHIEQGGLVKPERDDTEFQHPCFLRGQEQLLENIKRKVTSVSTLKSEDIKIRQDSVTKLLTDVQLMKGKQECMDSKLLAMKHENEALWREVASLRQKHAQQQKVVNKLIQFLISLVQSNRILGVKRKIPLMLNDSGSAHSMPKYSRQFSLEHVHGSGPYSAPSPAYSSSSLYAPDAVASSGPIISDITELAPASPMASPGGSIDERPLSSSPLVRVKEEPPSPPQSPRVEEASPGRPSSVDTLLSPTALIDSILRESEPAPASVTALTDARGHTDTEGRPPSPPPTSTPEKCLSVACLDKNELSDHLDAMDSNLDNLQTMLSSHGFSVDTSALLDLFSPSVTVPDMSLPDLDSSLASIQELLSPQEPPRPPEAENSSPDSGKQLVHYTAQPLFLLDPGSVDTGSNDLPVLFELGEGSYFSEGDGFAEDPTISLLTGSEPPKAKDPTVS
# Method in brief: as §1
# SPIC = target: T2, SPIC (Homo sapiens, UniProt Q8N5J4 1-248); details: protein: recombinant; tags: N-terminal GST; dsDNA, one strand shown
# T2 sequence: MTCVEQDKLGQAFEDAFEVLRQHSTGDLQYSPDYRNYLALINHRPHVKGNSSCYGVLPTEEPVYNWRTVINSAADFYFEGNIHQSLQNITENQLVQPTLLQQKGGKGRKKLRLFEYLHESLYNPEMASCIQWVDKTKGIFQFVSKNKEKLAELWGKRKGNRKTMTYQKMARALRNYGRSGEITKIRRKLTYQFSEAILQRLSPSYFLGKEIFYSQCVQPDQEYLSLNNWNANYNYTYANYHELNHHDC
# Method in brief: as §1
# ELF4 = ELF4 (Homo sapiens, UniProt Q99607 1-663); details: protein: recombinant; tags: N-terminal GST; dsDNA, one strand shown
# Chain of ELF4 (Q99607 whole entry): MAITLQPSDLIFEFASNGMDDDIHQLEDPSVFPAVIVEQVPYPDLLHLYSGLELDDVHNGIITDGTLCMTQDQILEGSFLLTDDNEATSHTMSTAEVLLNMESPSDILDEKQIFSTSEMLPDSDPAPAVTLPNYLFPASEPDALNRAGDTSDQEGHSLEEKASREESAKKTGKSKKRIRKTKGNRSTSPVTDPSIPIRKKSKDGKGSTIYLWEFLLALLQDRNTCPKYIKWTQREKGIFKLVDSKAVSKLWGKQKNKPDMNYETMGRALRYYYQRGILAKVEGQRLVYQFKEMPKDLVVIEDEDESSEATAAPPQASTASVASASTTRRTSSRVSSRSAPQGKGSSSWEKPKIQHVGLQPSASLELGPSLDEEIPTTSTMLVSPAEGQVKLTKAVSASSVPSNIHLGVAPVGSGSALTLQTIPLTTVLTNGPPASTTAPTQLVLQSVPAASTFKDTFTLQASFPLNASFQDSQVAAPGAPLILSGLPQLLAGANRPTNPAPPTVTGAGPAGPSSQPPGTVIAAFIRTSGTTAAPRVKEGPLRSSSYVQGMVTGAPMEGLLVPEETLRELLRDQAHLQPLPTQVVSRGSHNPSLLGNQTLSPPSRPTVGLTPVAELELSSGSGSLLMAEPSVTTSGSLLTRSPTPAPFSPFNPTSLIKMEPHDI
# Method in brief: as §1
# ELK4 = target: T3, ELK4 (Homo sapiens, UniProt P28324-2 1-405); details: protein: recombinant; tags: N-terminal GST; dsDNA, one strand shown
# T3 sequence: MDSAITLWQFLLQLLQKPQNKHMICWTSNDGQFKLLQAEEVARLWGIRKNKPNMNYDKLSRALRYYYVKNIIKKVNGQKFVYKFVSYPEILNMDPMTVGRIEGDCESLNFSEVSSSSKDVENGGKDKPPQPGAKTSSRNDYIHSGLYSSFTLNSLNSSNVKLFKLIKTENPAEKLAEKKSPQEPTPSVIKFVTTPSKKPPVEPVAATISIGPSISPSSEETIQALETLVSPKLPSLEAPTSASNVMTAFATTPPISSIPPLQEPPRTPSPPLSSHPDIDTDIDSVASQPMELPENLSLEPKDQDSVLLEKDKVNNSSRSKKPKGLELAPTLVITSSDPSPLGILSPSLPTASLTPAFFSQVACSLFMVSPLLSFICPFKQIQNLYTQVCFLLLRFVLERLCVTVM
# Method in brief: as §1
# ETV2 = target: T4, ETV2 (Homo sapiens, UniProt O00321 1-342); details: protein: recombinant; tags: N-terminal GST; dsDNA, one strand shown
# T4 sequence: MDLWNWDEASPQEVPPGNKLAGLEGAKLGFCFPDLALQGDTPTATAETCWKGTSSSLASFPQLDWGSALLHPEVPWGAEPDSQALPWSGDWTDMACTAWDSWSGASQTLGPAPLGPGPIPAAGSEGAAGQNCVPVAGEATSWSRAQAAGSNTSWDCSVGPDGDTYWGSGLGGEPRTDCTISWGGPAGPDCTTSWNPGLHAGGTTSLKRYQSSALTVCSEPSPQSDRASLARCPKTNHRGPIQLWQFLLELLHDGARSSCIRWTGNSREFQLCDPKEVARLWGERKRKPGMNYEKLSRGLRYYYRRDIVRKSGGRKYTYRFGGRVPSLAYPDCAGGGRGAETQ
# Method in brief: as §1
# ELF3 = target: T5, ELF3 (Homo sapiens, UniProt P78545 1-371); details: protein: recombinant; tags: N-terminal GST; dsDNA, one strand shown
# T5 sequence: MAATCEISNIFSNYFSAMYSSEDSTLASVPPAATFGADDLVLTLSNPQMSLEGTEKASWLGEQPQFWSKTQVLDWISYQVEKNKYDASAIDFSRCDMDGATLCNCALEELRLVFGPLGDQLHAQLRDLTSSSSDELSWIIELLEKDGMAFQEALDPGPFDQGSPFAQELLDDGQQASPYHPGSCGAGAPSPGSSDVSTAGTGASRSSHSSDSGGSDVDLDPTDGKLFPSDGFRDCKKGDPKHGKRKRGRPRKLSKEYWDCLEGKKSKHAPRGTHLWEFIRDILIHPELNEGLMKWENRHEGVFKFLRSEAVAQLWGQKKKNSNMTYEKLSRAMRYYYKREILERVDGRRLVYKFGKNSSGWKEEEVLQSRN
# Method in brief: as §1
# CRX = CRX (Homo sapiens, UniProt O43186 1-299); details: protein: recombinant; tags: N-terminal GST; dsDNA, one strand shown
# Chain of CRX (O43186 whole entry): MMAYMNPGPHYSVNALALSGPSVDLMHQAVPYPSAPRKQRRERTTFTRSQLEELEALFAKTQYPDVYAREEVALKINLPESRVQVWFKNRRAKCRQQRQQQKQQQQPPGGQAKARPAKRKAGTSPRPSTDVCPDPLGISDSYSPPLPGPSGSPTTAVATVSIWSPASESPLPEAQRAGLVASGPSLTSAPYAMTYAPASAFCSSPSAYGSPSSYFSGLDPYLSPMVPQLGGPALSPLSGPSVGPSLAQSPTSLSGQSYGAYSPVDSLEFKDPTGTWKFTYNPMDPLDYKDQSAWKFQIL
# Method in brief: as §1
# ETV1 = ETV1 (Homo sapiens, UniProt P50549 1-477); details: protein: recombinant; tags: N-terminal GST; dsDNA, one strand shown
# Chain of ETV1 (P50549 whole entry): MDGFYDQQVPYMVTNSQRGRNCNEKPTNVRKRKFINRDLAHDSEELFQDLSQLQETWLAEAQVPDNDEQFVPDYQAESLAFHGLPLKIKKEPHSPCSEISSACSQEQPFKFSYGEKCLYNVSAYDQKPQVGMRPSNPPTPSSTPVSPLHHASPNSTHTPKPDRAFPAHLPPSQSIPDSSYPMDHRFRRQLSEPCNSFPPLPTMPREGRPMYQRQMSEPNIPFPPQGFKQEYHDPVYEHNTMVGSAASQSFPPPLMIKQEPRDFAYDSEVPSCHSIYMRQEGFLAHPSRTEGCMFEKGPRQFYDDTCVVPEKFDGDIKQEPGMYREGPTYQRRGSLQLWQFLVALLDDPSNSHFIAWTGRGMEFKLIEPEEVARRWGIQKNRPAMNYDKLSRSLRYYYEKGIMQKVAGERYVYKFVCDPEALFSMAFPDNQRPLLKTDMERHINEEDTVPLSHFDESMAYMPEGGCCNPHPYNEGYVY
# Method in brief: as §1
# ERF = target: T6, ERF (Homo sapiens, UniProt P50548 1-548); details: protein: recombinant; tags: N-terminal GST; dsDNA, one strand shown
# T6 sequence: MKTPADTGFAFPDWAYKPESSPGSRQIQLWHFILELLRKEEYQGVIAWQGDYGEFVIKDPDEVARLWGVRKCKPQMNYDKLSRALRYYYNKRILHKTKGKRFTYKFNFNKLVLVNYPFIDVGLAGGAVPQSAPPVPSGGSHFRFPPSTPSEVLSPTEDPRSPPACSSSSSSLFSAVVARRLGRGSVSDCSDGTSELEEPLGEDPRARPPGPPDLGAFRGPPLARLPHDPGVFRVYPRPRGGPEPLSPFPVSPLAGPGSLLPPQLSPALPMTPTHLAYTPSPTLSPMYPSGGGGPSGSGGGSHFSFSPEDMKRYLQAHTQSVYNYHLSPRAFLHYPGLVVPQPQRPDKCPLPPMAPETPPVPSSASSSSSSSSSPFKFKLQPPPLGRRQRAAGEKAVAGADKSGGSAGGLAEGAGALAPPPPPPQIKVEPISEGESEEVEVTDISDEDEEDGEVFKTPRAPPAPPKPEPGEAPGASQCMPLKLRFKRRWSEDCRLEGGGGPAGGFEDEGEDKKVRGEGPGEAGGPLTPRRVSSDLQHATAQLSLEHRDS
# Method in brief: as §1
# ETV3L = target: T7, ETV3L (Homo sapiens, UniProt Q6ZN32 1-361); details: protein: recombinant; tags: N-terminal GST; dsDNA, one strand shown
# T7 sequence: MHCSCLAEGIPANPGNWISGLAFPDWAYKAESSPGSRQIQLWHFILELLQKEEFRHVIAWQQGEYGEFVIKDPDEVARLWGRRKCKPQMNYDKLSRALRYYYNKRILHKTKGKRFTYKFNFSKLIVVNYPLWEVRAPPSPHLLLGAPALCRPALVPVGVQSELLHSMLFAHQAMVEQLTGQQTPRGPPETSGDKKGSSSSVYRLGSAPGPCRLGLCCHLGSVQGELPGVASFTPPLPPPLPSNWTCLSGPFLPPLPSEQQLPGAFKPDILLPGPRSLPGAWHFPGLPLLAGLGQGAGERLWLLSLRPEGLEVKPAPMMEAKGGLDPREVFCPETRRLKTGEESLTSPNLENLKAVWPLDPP
# Method in brief: as §1
# ETS2 = target: T8, ETS2 (Homo sapiens, UniProt P15036 1-469); details: protein: recombinant; tags: N-terminal GST; dsDNA, one strand shown
# T8 sequence: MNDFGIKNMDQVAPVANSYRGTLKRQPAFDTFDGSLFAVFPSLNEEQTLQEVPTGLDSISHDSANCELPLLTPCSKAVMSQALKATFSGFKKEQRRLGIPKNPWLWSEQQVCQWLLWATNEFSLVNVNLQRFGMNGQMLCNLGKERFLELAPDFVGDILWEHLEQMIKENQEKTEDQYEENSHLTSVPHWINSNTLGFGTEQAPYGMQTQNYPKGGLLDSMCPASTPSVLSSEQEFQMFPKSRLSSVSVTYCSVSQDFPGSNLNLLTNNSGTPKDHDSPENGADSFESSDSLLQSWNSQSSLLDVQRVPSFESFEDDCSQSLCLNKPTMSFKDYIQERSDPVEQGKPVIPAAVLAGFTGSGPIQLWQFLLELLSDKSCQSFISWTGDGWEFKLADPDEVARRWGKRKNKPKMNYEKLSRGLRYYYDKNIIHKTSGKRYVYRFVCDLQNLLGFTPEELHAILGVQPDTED
# Method in brief: as §1
# SPDEF = target: T9, SPDEF (Homo sapiens, UniProt O95238 1-335); details: protein: recombinant; tags: N-terminal GST; dsDNA, one strand shown
# T9 sequence: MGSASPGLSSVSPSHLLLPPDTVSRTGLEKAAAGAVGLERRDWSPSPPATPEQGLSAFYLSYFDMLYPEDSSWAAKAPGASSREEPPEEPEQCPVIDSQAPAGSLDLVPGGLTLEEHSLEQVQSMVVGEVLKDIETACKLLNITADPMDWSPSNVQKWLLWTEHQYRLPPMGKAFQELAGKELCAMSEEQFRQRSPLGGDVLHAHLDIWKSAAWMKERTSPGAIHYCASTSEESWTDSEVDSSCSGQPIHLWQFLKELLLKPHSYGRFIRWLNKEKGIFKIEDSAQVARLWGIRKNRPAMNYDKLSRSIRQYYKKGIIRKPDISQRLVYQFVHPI
# Method in brief: as §1
# ETV7 = target: T10, ETV7 (Homo sapiens, UniProt Q9Y603 1-341); details: protein: recombinant; tags: N-terminal GST; dsDNA, one strand shown
# T10 sequence: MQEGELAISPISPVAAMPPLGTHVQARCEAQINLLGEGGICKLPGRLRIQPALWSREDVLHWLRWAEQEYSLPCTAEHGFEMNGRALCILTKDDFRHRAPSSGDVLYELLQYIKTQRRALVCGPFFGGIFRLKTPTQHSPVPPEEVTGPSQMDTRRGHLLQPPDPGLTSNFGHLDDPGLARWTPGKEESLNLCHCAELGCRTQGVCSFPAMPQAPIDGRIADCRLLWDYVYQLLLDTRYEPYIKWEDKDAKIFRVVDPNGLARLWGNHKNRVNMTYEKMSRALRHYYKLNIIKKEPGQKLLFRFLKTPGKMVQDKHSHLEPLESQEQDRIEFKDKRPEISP
# Method in brief: as §1
# ELF5 = target: T11, ELF5 (Homo sapiens, UniProt Q9UKW6-2 1-255); details: protein: recombinant; tags: N-terminal GST; dsDNA, one strand shown
# T11 sequence: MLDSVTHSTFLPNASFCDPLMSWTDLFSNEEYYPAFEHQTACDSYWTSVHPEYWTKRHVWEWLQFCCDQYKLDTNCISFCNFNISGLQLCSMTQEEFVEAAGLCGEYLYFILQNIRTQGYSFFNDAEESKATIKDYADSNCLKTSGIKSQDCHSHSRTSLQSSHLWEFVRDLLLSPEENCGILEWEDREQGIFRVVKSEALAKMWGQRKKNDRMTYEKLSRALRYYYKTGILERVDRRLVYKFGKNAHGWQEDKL
# Method in brief: as §1
# ETV3 = target: T12, ETV3 (Homo sapiens, UniProt P41162-2 1-143); details: protein: recombinant; tags: N-terminal GST; dsDNA, one strand shown
# T12 sequence: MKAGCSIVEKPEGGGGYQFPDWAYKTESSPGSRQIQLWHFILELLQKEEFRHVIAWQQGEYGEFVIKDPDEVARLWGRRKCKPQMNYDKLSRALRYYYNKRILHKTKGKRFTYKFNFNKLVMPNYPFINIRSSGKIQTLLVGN
# Method in brief: as §1
# ETV6 = ETV6 (Homo sapiens, UniProt P41212 1-452); details: protein: recombinant; tags: N-terminal GST; dsDNA, one strand shown
# Chain of ETV6 (P41212 whole entry): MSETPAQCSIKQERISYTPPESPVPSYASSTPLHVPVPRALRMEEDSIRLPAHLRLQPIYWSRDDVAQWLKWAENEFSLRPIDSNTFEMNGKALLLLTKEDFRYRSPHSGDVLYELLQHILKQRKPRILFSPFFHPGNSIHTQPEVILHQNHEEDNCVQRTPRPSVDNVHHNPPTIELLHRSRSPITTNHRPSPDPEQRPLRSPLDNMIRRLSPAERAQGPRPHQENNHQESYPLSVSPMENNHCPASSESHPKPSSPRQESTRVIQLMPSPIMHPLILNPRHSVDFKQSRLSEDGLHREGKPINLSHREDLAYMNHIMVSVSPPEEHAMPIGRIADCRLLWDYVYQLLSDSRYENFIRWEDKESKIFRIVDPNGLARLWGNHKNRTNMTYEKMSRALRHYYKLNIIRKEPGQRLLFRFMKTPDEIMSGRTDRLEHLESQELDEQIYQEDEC
# Method in brief: as §1
sequence,measurement,setting,value
AGCTAT,binding signal,FEV,"1.16 fold enrichment (6-mer frequency, TF over GST control)"
same,binding signal,ETV5,"1.16 fold enrichment (6-mer frequency, TF over GST control)"
same,binding signal,HSF1,"1.12 fold enrichment (6-mer frequency, TF over GST control)"
same,binding signal,SPIC,"1.15 fold enrichment (6-mer frequency, TF over GST control)"
same,binding signal,ELF4,"1.15 fold enrichment (6-mer frequency, TF over GST control)"
same,binding signal,ELK4,"1.27 fold enrichment (6-mer frequency, TF over GST control)"
same,binding signal,ETV2,"1.2 fold enrichment (6-mer frequency, TF over GST control)"
same,binding signal,ELF3,"1.2 fold enrichment (6-mer frequency, TF over GST control)"
same,binding signal,CRX,"1.27 fold enrichment (6-mer frequency, TF over GST control)"
same,binding signal,ETV1,"1.2 fold enrichment (6-mer frequency, TF over GST control)"
same,binding signal,ERF,"1.17 fold enrichment (6-mer frequency, TF over GST control)"
same,binding signal,ETV3L,"1.17 fold enrichment (6-mer frequency, TF over GST control)"
same,binding signal,ETS2,"1.11 fold enrichment (6-mer frequency, TF over GST control)"
same,binding signal,SPDEF,"1.14 fold enrichment (6-mer frequency, TF over GST control)"
same,binding signal,ETV7,"1.13 fold enrichment (6-mer frequency, TF over GST control)"
same,binding signal,ELF5,"1.12 fold enrichment (6-mer frequency, TF over GST control)"
same,binding signal,ETV3,"1.13 fold enrichment (6-mer frequency, TF over GST control)"
same,binding signal,ETV6,"1.08 fold enrichment (6-mer frequency, TF over GST control)"
